# In PubChem BioAssay AID588405 (Sanford-Burnham Center for Chemical Genomics, 2011):
# In all, about 360,000 compounds went through this assay and about 6,200 (1.7%) were called active. The sample as a whole holds a higher share of actives than the screen did. A number with no mark means an inactive call.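 Rule for the calls: active = inhibition of at least 50% at 20 µM; inactive = the rest.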
# Assay: Peg3 promoter-driven luciferase inhibitors, primary screen, cell-based, HeLa, luciferase luminescence (AID 588405)
# Conditions: HeLa PEG-Prom luciferase reporter, overnight, at 20 µM, hits give high values
row,SMILES,inhibition
1,O=c1[nH]c2ccc(S(=O)(=O)N3CCCC3)cc2[nH]1,3.24%
2,COc1ccc(NC(=O)C(Br)C(C)C)cc1 (configuration not stated),-6.38%
3,CS(=O)(=O)c1cccc(-c2ccc3nncn3c2)c1,-2.9%
4,Cc1ccc([C@@H]2CC(=O)[C@@H]3CN(S(=O)(=O)c4ccc(C)cc4)[C@H](c4ccccc4F)C[C@@H]3N2S(=O)(=O)c2ccc(Cl)cc2)cc1,13.7%
5,CCOC(=O)c1c(NC(=O)CCl)sc(C(=O)N(CC)CC)c1C,67.2% (active)
6,Cc1cccc(-n2ncc3c(=O)[nH]c(SCC(=O)Nc4cc(C)on4)nc32)c1,15.5%
7,COc1ccc(CCNC(=O)Nc2ccc3c(c2)c(=O)n(C)n3C)cc1OC,-7.49%
8,COC(=O)CC1=NN(c2ccccc2)C(=O)C1,5.53%
9,Cc1cc(C(=O)COC(=O)CNC(=O)c2ccc(F)cc2)c(C)n1Cc1ccco1,-257%
10,COc1c(C)cc(C(=O)C2CCCN(S(=O)(=O)c3c(C)noc3C)C2)cc1C (configuration not stated),34.8%
11,c1c2c(cc3sc(N4CCCCC4)nc13)OCCO2,80.5% (active)
12,COc1cccc2sc(N(CCCN(C)C)C(=O)CCS(=O)(=O)c3ccccc3)nc12,96.4% (active)
13,COc1ccccc1NC(=O)CC(NCCN(C)C)C(=O)O (configuration not stated),6.79%
14,Clc1ccc(-c2cc(C3CCNCC3)[nH]n2)c(Cl)c1,58.7% (active)
15,CC(C)(O)C#Cc1ccc(CN2CCC(CO)(CCc3ccccc3)CC2)cc1,1.12%
16,Cn1c(Cc2csc(N)n2)nnc1SC/C=C/c1ccccc1,-0.48%
17,CCn1c(SCC(=O)Nc2ccc(C)cc2)nc2nc3c(cc2c1=O)CCCC3,10.5%
18,COCCNC(=O)C1CCCN(Cc2ccccc2Cl)CC1 (configuration not stated),5.2%
19,CCCNC(=O)c1cc(C2CCCCN2S(=O)(=O)c2ccc(C#N)cc2)on1 (configuration not stated),-6.28%

row,SMILES,inhibition
1,CCC(C)Sc1nc2c(c(=O)[nH]c(=O)n2C)n1CC(O)COc1cccc2ccccc12 (configuration not stated),12.2%
2,Cc1ccc(-c2nn(-c3ccccc3)cc2/C=C2\SC(=S)N(CCCCCC(=O)O)C2=O)o1,-22.9%
3,COC(=O)CCCCC1=CCC2C(=O)C=C(O)C2C1 (configuration not stated),0.22%
4,CCCc1cc(=O)[nH]c(SCC(=O)c2c(N)n(CC(C)C)c(=O)n(C)c2=O)n1,54.7% (active)
5,O=C(Nc1cccc2ccccc12)NC1CC1,6.64%
6,COc1ccc(/C=C2\SC(=S)N(CCC(=O)N3CCOCC3)C2=O)cc1OC,-27.5%
7,Cc1c(C(=O)Nc2cccc(Cl)c2)cn2c(nc3ccccc32)c1C#N,60.9% (active)
8,CCOC(=O)C1=C(CCc2ccccc2)NC(=O)NC1c1ccc2ccccc2c1 (configuration not stated),40.3%
9,CCCCc1cc2c(s1)CCCC/C2=N/O,6.83%
10,O=S(=O)(c1ccccc1)N1CCc2ccccc21,5.92%
11,Cc1ccc(S(=O)Cc2ccc(C(=O)N3CCN(C4CCCCC4)CC3)o2)cc1 (configuration not stated),24.1%
12,CCOC(=O)c1ccc(NC(=O)Cc2cccs2)cc1,-222%
13,CCNC(=O)C1(C)CCCN1C(=O)c1ccc(N(C)C)cc1 (configuration not stated),-3.48%
14,COc1cc(NC(=O)c2[nH]cnc2C(N)=O)cc(C(=O)Nc2cccc(C(F)(F)F)c2)c1,101% (active)
15,Cc1ccc(-c2nc3ccc(Br)cn3c2Cc2ccccc2C(F)(F)F)cc1,-138%
16,CN(c1ccccc1)S(=O)(=O)c1cc(C(=O)Nc2nc3ccccc3[nH]2)ccc1Cl,5.63%
17,CCc1nc2c(OCCOc3ccc(F)cc3)cccn2c1N(C)C(=O)c1ccccc1F,14.6%
18,NC(Cc1ccc(F)cc1)c1csc(Nc2nncc3ccccc23)n1 (configuration not stated),103% (active)
19,N/C(=N\OC(=O)c1ccc([N+](=O)[O-])cc1)c1ccccn1,5.67%

row,SMILES,inhibition
1,Cc1nc2c(c(C)nn2-c2ccccc2)c(C)c1C,21.8%
2,COc1ccc(NC(=O)C2Cc3c(-c4cccc(NC(C)=O)c4)ccnc3O2)cc1OC (configuration not stated),24%
3,COc1ccc(CN(C)C(=O)c2cc(-c3ccc(C)cc3C)nc3ccccc23)c(OC)c1OC,75.3% (active)
4,COc1ccc2c(c1OC)C(=O)OC2Nc1nc(-c2ccccc2)cs1 (configuration not stated),104% (active)
5,CCN1C(=O)[C@@H]2[C@@H]3CN(S(=O)(=O)c4ccccc4C)[C@@H](c4ccc(Cl)cc4)[C@@H]3C(=O)C[C@@H]2C1=O,-51.1%
6,COc1cc(NC(=O)c2cc(-c3ccc(F)cc3OC(C)C)n[nH]2)cc(OC)c1OC,33.7%
7,CCCS(=O)(=O)NC(=O)C1(C)CCN(C(=O)c2sccc2C)C1 (configuration not stated),-4.46%
8,COc1ccc(-c2[nH][nH]c(=O)c2NC(=O)c2ccc([N+](=O)[O-])cc2)cc1,9.48%
9,Cc1nc2scc(-c3cccs3)c2c(=O)n1N,3.36%
10,Cc1cccc(NC(=O)Cn2cc(C(=O)c3ccco3)c3ccccc32)c1,8.59%
11,Cc1csc2ncc(C(=O)N(Cc3ccccc3)c3ccccn3)c(=O)n12,81.4% (active)
12,C#Cc1cc(N2CCN(C(=O)c3ccoc3)CC2)n2nc(-c3cccc(Cl)c3)cc2n1,79.3% (active)
13,COc1ccccc1Cc1c(-c2ccc(Cl)cc2)nc2ccc(Cl)cn12,-200%
14,Fc1cccc(Cc2c(-c3ccc(Cl)cc3)nc3ccc(Cl)cn23)c1,-75.2%
15,CC(C#N)OC(=O)c1cccnc1SCC(=O)Nc1ccc2c(c1)OCO2 (configuration not stated),-92%
16,COC(=O)C1=C(C)N(Cc2ccccc2)C(=NCCCOC(C)C)N[C@H]1c1ccccc1,-9.14%
17,Cc1c(-c2ccccc2)nc(N)c(C#N)c1-c1cccs1,12.9%
18,Cc1ccc(N(Cc2cc3ccccc3[nH]c2=O)C(=O)c2cccs2)cc1,11.2%
19,CCOC(=O)C(C(=O)OCC)C(C#N)c1ccccc1 (configuration not stated),1.45%
